Assay results published in PubChem BioAssay AID1851 (National Center for Advancing Translational Sciences (NCATS), 2009).
Among all 16,000 compounds or so, about 5,100 (32%) were called active. Roughly 25% stayed inconclusive and do not appear here. Calls come from the whole dose curve; as a rule, active = well fitted curve in the direction sought with a large enough effect; inconclusive = small, poorly fitted or top-dose-only effect, or effect the other way; inactive = no such curve, though single readings can be large or run the other way. Some of the results follow.

These molecules were tested against Cytochrome P450 3A4 (Homo sapiens) (UniProt P08684) (assay: Cytochrome panel assay with activity outcomes). Conditions: recombinant CYP, pro-luciferin dealkylation, luminescence, p450-cyp3a4; series mostly up to 57.1 µM.
Chain of Cytochrome P450 3A4 (Homo sapiens) (P08684 whole entry, looked up): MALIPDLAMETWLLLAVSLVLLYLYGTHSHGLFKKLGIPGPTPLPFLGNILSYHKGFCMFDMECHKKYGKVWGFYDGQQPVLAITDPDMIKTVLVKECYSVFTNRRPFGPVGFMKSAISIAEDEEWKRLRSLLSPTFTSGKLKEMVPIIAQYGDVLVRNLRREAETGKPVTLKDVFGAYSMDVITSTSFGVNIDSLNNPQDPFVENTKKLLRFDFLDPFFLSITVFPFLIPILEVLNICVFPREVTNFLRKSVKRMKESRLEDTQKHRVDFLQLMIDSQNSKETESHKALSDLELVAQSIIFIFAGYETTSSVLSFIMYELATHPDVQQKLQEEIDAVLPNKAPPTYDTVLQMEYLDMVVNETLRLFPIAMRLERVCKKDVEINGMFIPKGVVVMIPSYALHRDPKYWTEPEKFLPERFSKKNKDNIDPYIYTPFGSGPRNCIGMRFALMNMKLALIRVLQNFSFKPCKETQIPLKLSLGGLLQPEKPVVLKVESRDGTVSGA
% is set by controls: 0 for no effect and ±100 for the full control effect.

SMILES | AC50 | activity, negative = inhibition
CC(C)(C)CNCCO |  | -3.67% [at 11.4 µM] (inactive)
O=C(Cc1ccc(Br)cc1)Nc1ccccc1Sc1ccccc1 | 6.31 µM (active) | 
Cc1ccc(S(=O)(=O)c2cc(N3CCOCC3)nc(-c3ccccc3)n2)cc1 |  | -13.7% [at 2.29 µM] (inactive)
CC1CCCN(CCCNC(=O)C2CC(=O)N(c3ccc(F)c(Cl)c3)C2)C1 (configuration not stated) | inactive | 
C=C(NC(=O)C(=C)NC(=O)c1csc(C2=N[C@@H]3c4csc(n4)[C@@H]4NC(=O)c5csc(n5)[C@@H]([C@](C)(O)[C@H](C)O)NC(=O)[C@@H]5CSC(=N5)/C(=C/C)NC(=O)[C@@H]([C@H](C)O)NC(=O)c5csc(n5)[C@]3(CC2)NC(=O)[C@@H](C)NC(=O)C(=C)NC(=O)[C@@H](C)NC(=O)[C@@H]([C@@H](C)CC)N[C@H]2C=Cc3c([C@H](C)O)cc(nc3[C@@H]2O)C(=O)O[C@H]4C)n1)C(N)=O | inactive | 
COC(=O)[C@H](Cc1ccccc1)NC(=O)[C@@H](C)CO |  | -44.5% [at 11.4 µM] (inactive)
CCCn1nc2cc(C(=O)NCc3ccc4c(c3)OCO4)ccc2c1OCC |  | 32.6% [at 2.29 µM] (inactive)
Cc1noc(C)c1CS(=O)(=O)c1ccc(Br)cc1 | 15.8 µM (active) | 
CN(C)CCCO[C@H]1[C@@H]2OC(C)(C)O[C@@H]2O[C@@H]1[C@H](O)CO |  | 1.58% [at 25.6 µM] (inactive)
COc1cc(C2C(=O)N(C3CCCC3)CC(=O)N2Cc2ccco2)ccc1OC(C)C (configuration not stated) | 8.91 µM (active) | 
CCCCC1(C)Nc2ccccc2-c2nc3ccccc3n21 (configuration not stated) | 7.08 µM (active) | 
CC(C)Cc1nnc(NC(=O)c2ccc([N+](=O)[O-])cc2)s1 | inactive | 
Cc1cc([N+](=O)[O-])c(C)c(Br)c1C |  | -7.05% [at 11.4 µM] (inactive)
CCN(CC)CCNC(=O)Cn1nc(-c2ccc(C)cc2)ccc1=O | inactive | 
COC(=O)[C@@]1(Cc2ccc(F)cc2)[C@H]2c3cc(C(=O)N4CCCC4)n(CCc4c[nH]c5ccccc45)c3C[C@H]2CN1C(=O)c1ccccc1 | 1 µM (active) | 
COC(=O)[C@@]1(Cc2ccc(F)cc2)[C@H]2c3cc(C(=O)N(C)C)n(CCCNc4ccc(C(F)(F)F)cc4Cl)c3C[C@H]2CN1C(=O)c1ccccc1 | 1.58 µM (active) | 
COCC(C)NCc1cccc(C)c1 (configuration not stated) | inactive | 
O=C(O)C1=CCCNC1 | inactive | 
COc1cccc(Cn2c(=O)c(-c3cccc(C#N)c3)nc3cnc(OC)nc32)c1 | 3.16 µM (active) | 
Cc1c(Cl)c([N+](=O)[O-])nn1Cc1ccc(C(=O)N/N=C\c2cccc(Br)c2)o1 | 3.98 µM (active) | 
CC(=O)Nc1cccc(C(=O)OC(C(=O)c2ccc(C)c(C)c2)c2ccccc2)c1 (configuration not stated) |  | 8% [at 2.29 µM] (inactive)
c1c[nH]c(CN2CCOCC2)n1 |  | -23.7% [at 11.4 µM] (inactive)
COc1ccc2c(c1)C(=O)N(c1ccccc1)C(=O)C2 | 2.24 µM (active) | 
O=C(NNC(=S)NC(=O)c1cccnc1)c1ccccc1 |  | 1.97% [at 2.29 µM] (inactive)
CC(=O)OC[C@@H]1O[C@H](CCO/N=C(\C)CCC(=O)OC[C@@H]2O[C@H](C#Cc3ccccc3)C=C[C@@H]2Oc2ccc(C)cc2)C=C[C@@H]1OC(C)=O | 3.16 µM (active) | 
Nc1nnc(SCCOc2cccc(Br)c2)s1 | 12.6 µM (active) | 

SMILES | AC50 | activity, negative = inhibition
Cc1ccc(C)c(/C(O)=C2\C(=O)C(=O)N(Cc3cccnc3)C2c2cccnc2)c1 (configuration not stated) | inactive | 
CCNC(=O)C/C(C)=N/NC(=O)C12CC3CC(CC(C3)C1)C2 |  | 18.8% [at 2.29 µM] (inactive)
O=C(COC(=O)c1cccnc1)c1ccc(Cl)c(Cl)c1 | 0.562 µM (active) | 
O=C(CC(NS(=O)(=O)c1ccc(Cl)cc1)c1ccco1)NCc1ccco1 (configuration not stated) | 14.1 µM (active) | 
N#Cc1cccc(-c2nc(NCc3cccnc3)c3ccccc3n2)c1 | 5.01 µM (active) | 
CN1CCCN(S(=O)(=O)c2ccc3c(c2)OCCO3)CC1 | inactive | 
CC(C)=C1C(=O)NN(c2ccc(F)c(Cl)c2)C1=O |  | -12.4% [at 11.4 µM] (inactive)
N=C(N)SCCc1cnc[nH]1 | 15.8 µM (active) | 
O=C1[C@H]2[C@H]3[C@H](O)[C@H](O)C/C(=N/OC[C@@H](O)COCc4ccco4)[C@@H]3CC[C@@H]2C(=O)N1Cc1ccc2c(c1)OCO2 | 3.16 µM (active) | 
Cn1cnc([N+](=O)[O-])c1Sc1nc(N)nc2c1ncn2[C@H]1C[C@H](O)[C@@H](CO)O1 |  | -4.33% [at 11.4 µM] (inactive)
CC(=O)OC[C@@H]1O[C@H](C/C=N\O[C@@H]2O[C@H](COC(C)=O)[C@@H](OC(C)=O)[C@H](OC(C)=O)[C@H]2OC(C)=O)C=C[C@@H]1OC(C)=O |  | -25.4% [at 11.4 µM] (inactive)
NS(=O)(=O)c1cc(C(=O)O)cc(N2CCCC2)c1Oc1ccccc1 | inactive | 
O=C(CCc1nc(-c2ccccc2)no1)NCCc1ccccc1 | inactive | 
O=C1CC(N2CCOCC2)C(=O)N1c1cccc(Cl)c1 (configuration not stated) | inactive | 
COCCn1c(=O)c(-c2ccc(Cl)cc2)nc2cnc(OC)nc21 | 7.94 µM (active) | 
Cn1c(=S)c2[nH]c(SCc3cccnc3)nc2n(C)c1=O | 3.16 µM (active) | 
Cc1cc2ccccc2n1CCNC(=O)c1ccccc1 | 3.98 µM (active) | 
CCC(=O)Nc1nonc1-c1nc2ccccc2n1N(C(=O)CC)C(=O)CC | 22.4 µM (active) | 
Cc1csc(NC(=O)CCNS(=O)(=O)c2ccc3c(c2)c(=O)n(C)c(=O)n3C)n1 | 7.94 µM (active) | 
Cn1c([N+](=O)[O-])cnc1COC(N)=O |  | -5.99% [at 25.6 µM] (inactive)
CC(C)CSC[C@@H]1O[C@H](n2cnc3c(N)nccc32)[C@H](O)[C@@H]1O |  | -25.4% [at 11.4 µM] (inactive)
c1ccc(C[C@@H](Nc2cccnc2)c2ccccc2)cc1 | 3.16 µM (active) | 
Cc1nc(S(=O)(=O)N2CCOCC2)c(C#N)c(C)c1Cl | inactive | 
Nc1nc2ncc(CNc3ccc(C(=O)N[C@@H](CCC(=O)O)C(=O)O)cc3)nc2c(=O)[nH]1 |  | -24.6% [at 25.6 µM] (inactive)
CCCN(CCC)C(=S)NC(=O)c1ccc(Cl)cc1Cl | 14.1 µM (active) | 
COC(=O)Cn1cc(/C=N/NC(=O)c2ccc(C#N)cc2F)c2ccccc21 |  | -10.5% [at 2.29 µM] (inactive)
